Drawing on PubChem BioAssay (NCI), this text covers growth for 11 compounds.

Experiment in all cases: NCI-60 one-dose screen, 48 h (100 = growth as untreated, 0 = no growth, -100 = all killed)
Holding throughout (conditions): 10 µM unless noted

Assay [1] deals with DU-145 prostate.
Assay [2] relates to K-562 leukemia.
Assay [3] concerns MALME-3M melanoma.
For assay [4], the system named is MDA-MB-231 breast.
The subject of assay [5] is RXF 393 renal.
Assay [6] relates to SF-268 CNS.
Assay [7] has as its system SF-295 CNS.
Assay [8] has as its system SF-539 CNS.
The subject of assay [9] is UACC-257 melanoma.
The test system of assay [10] is M14 melanoma.

“And” between values parts separate entries of the source, which are not always exact repeats. Equal values may be shown once. About 83,000 compounds went through this panel and 20% of them were active in at least one assay; those are over-represented in the sample as a whole.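 Results are percent growth after 48 hours of single-concentration exposure. 100 means growth as in untreated cells, lower positive values show inhibition; negative values down to -100 show cell death.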 The source made the active and inactive calls. The calls were made as follows: active = growth percent below 10; inactive = the rest.

On to `Clc1ccc(/C=C/c2ccc3ccccc3n2)cc1`, for which the growth is 1.65% (active) and 108% (inactive) and 103% (inactive) in assay [1]; 17.7% (inactive) and 91.2% (inactive) and 87.3% (inactive) in [2]; 62.3% (inactive) and 89.8% (inactive) and 77.1% (inactive) in [3]; 31% (inactive) and 80.1% (inactive) and 84% (inactive) in assay [4]; 8.75% (active) and 117% (inactive) in [5]; 43.4% (inactive) and 97.7% (inactive) and 96.9% (inactive) in assay [6]. Besides, the growth is 17.9% (inactive) and 74% (inactive) and 84.7% (inactive) in assay [7]; 1.74% (active) and 102% (inactive) in [8]; 44.2% (inactive) and 134% (inactive) and 104% (inactive) in [9]; 81% (inactive) and 75.3% (inactive) in assay [10].

Take `Cc1cc2ccccc2c2cc3ccccc3cc12`: the growth is 107% (inactive) in [1]; 95.4% (inactive) in [2]; 86.9% (inactive) in assay [3]; 79.9% (inactive) in assay [4]; 97.7% (inactive) in assay [5]; 100% (inactive) in assay [6]. The growth was 96.9% (inactive) in assay [7], 92.6% (inactive) in assay [8], 99.6% (inactive) in assay [9] and 85.1% (inactive) in assay [10].

Turning to `N#CC(=S)Nc1ccc(Cl)c(Cl)c1`, the growth in assay [1] was 18.6% (inactive); in assay [2], 16.1% (inactive); in [3] it was -13.4% (active); in assay [4] it was -4.8% (active); in [5], 13% (inactive); in assay [6], 11% (inactive). Moreover, the growth is -0.242% (active) in assay [7], 8.61% (active) in assay [8], -6.42% (active) in [9] and 26.1% (inactive) in assay [10].

As to `CCCCCCCCCCCCCCCCC(=O)O`, the growth in [1] was 107% (inactive); in [2], 89.5% (inactive); in assay [3] it was 98.3% (inactive); in assay [4], 105% (inactive); in assay [5], 99.5% (inactive); in assay [6], 102% (inactive). Moreover, the growth in assay [7] is 104% (inactive); in assay [8], 106% (inactive); in [9], 101% (inactive); in assay [10] it was 104% (inactive).

Take `Cc1nc(Nc2ccc(Cl)cc2)c2cnn(-c3ccccc3)c2n1`: the growth in assay [1] was 107% (inactive); in assay [2], 113% (inactive); in [3], 90.3% (inactive); in assay [4], 111% (inactive); in [5], 93.6% (inactive); in [6] it was 99.8% (inactive). In addition, the growth in assay [7] is 97.1% (inactive); in assay [8] it was 99.9% (inactive); in assay [9], 101% (inactive); in [10] it was 100% (inactive).

On to `Clc1ccc2sc(-c3ccccc3)nc2c1`, for which the growth in assay [1] is 113% (inactive); in [2] it was 92.9% (inactive); in assay [3] it was 104% (inactive); in [4] it was 80.3% (inactive); in [5], 103% (inactive); in assay [6], 96% (inactive). The growth was 100% (inactive) in assay [7], 95.5% (inactive) in [8], 65.6% (inactive) in [9] and 102% (inactive) in [10].

In the case of `COc1ccc(S(=O)(=O)c2ccc(F)cc2)cc1`, the growth was 113% (inactive) in assay [1]; 115% (inactive) in assay [2]; 93% (inactive) in assay [3]; 94.2% (inactive) in [4]; 138% (inactive) in [5]; 101% (inactive) in assay [6]. Besides, the growth in [7] was 116% (inactive); in [8], 111% (inactive); in assay [9], 93.8% (inactive); in assay [10], 101% (inactive).

With `O=C(OCc1ccccc1)c1ccccc1`, the growth was 118% (inactive) and 101% (inactive) in assay [1]; 104% (inactive) in assay [2]; 109% (inactive) and 102% (inactive) in assay [3]; 88.2% (inactive) and 102% (inactive) in assay [4]; 91.4% (inactive) in [5]; 114% (inactive) and 99.1% (inactive) in assay [6]. In addition, the growth was 108% (inactive) and 103% (inactive) in [7]; 107% (inactive) and 94.9% (inactive) in [8]; 95.6% (inactive) and 85% (inactive) in assay [9]; 104% (inactive) and 91% (inactive) in assay [10].

Consider `CS(=O)(=O)c1nsc(N)n1`, for which the growth in assay [1] is 109% (inactive); in [2], 98.7% (inactive); in [3], 101% (inactive); in assay [4], 106% (inactive); in [5] it was 108% (inactive); in assay [6] it was 100% (inactive). Further, the growth was 104% (inactive) in assay [7], 102% (inactive) in assay [8], 84.9% (inactive) in [9] and 104% (inactive) in assay [10].

For `CS(=O)(=O)OCC1NC(=O)C(COS(C)(=O)=O)NC1=O` (stereo not given), the growth in assay [1] is 111% (inactive) and 102% (inactive); in assay [2], 81.6% (inactive) and 104% (inactive); in assay [3], 98.1% (inactive) and 103% (inactive); in [4], 108% (inactive) and 104% (inactive); in assay [5] it was 83.2% (inactive) and 100% (inactive); in [6], 113% (inactive) and 60.2% (inactive). Also, the growth was 133% (inactive) and 102% (inactive) in assay [7]; 106% (inactive) and 97.9% (inactive) in assay [8]; 75.5% (inactive) and 116% (inactive) in assay [9]; 91.8% (inactive) and 93.5% (inactive) in assay [10].

As to `CCN(C)c1ccccc1`, the growth was 108% (inactive) in [1]; 110% (inactive) in [2]; 96% (inactive) in assay [3]; 98.8% (inactive) in assay [4]; 106% (inactive) in [5]; 99.1% (inactive) in [6]. For the same compound, the growth in [7] is 91% (inactive); in [8] it was 97.7% (inactive); in assay [9], 103% (inactive); in assay [10], 100% (inactive).
